TRPML1 inh – human mucolipin-1 channel inhibition | Q9GZU1 | TRPML1-inducible cells, Ca2+ dye fluorescence, FDSS; active compounds read low; inhibition of EC80 agonist-evoked calcium signal | activity change, negative = inhibition, % (no concentration beside the values) | 0.02% of 390,000 active | AID 624415; in the data active means activity change below about -50%;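 further: stimulus is agonist 54-4 at its EC80 concentration; on the % scale 0 is the no-effect control and ±100 the full control effect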
Target sequence (Q9GZU1 whole entry, looked up): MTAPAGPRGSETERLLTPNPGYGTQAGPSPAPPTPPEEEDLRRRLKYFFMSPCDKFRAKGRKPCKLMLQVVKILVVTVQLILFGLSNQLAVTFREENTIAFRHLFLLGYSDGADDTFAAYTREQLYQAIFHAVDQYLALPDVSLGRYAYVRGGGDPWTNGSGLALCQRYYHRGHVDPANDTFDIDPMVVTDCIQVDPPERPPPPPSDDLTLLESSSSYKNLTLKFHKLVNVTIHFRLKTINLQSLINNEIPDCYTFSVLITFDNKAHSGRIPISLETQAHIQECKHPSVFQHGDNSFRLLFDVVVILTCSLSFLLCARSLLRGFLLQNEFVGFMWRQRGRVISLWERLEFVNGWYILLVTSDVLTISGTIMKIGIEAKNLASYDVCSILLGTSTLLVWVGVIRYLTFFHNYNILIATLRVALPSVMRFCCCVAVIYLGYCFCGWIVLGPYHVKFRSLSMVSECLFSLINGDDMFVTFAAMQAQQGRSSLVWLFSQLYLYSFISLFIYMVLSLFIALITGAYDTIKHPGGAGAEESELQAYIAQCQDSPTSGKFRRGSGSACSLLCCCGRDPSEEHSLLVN
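Calcium fluorescence in TRPML1-DL cells induced overnight with Tet: a 110 s read after compound pin addition, then a 110 s antagonist read after challenge with 54-4 at 4 uM final (EC80).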
D3 ag – D3 dopamine receptor (human) agonism. max activation, %. 0.58% of 410,000 active. D3R DiscoveRx beta-arrestin cells, luminescence, 90 min. AID 652048. P35462; in the data active means max activation above about 30%; further: 0% is about no effect
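Agonist mode: compounds and dopamine controls were applied to plated cells for 90 min at 37 degrees C after an overnight attachment at 1500 cells/well. Luminescent read-out followed 30 - 60 minutes at room temperature with DiscoveRx detection reagent.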
D3 antag – blocks the human D3 dopamine receptor; P35462; max response, negative = inhibition, %; 2.5% of 360,000 active; D3R cells, DiscoveRx beta-arrestin luminescence, antagonist mode; active compounds read low; in the data active means max response below about -50%; further: on the % scale 0 is the no-effect control and ±100 the full control effect
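Cells plated overnight at 1500 cells/well, then exposed to library compounds with dopamine controls for 90 minutes at 37 degrees C. DiscoveRx reagent added for 30–60 minutes at room temperature; luminescence read, quantitative HTS format.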
TRPML1 ag – agonists of human TRPML1 channel; Q9GZU1; TRPML1-expressing cells, Ca2+ dye fluorescence, FDSS; activation, % (no concentration beside the values); 0.12% of 410,000 active; in the data active means activation above about 50%; further: 0% is about no effect
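Tetracycline-induced TRPML1-DL cells are seeded and incubated overnight before loading with a no-wash Ca2+ dye and quencher. Agonist activity is taken from the 110 s fluorescence read following compound pin-transfer on an FDSS, before EC80 54-4 challenge.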
* = called active by the depositor; ? = inconclusive; . = not tested or not shown; ! = not active in a repeat. Shown are actives, neighbours in structure and some others; about 2.9% of the full set was active somewhere.

SMILES	TRPML1 inh	D3 ag	D3 antag	TRPML1 ag
COc1ccc(-n2c(=O)c3sc4ccccc4c3n(C)c2=O)cc1	8	7	.	0
CCN1CCCC(OC(=O)Nc2ccccc2)C1 (stereo not given)	-4	-5	?	0
COc1ccc([C@H]2CC(=O)C=C(c3ccc(OC)c(OC)c3)C2)cc1	12	5	32	1
O=C(CSc1ncc(-c2ccccc2)[nH]1)Nc1cccc(Br)c1	-15	-11	.	5
Cn1cccc1/C=N\NC(=O)C1COc2ccc(C(C)(C)C)cc2O1 (stereo not given)	-13	12	13	1
O=C(NCCCN1CCC(Cc2ccccc2)CC1)C1CCC(=O)N1C1CCCC1 (stereo not given)	39	-10	-118*	0
Nc1cc(N)c(OCC(F)(F)F)cc1OCC(F)(F)F	7	6	-56*	1
CC(C)[C@H](NC(=O)[C@@H]1Cc2c([nH]c3ccccc23)C2c3ccccc3C(=O)N21)C(=O)N1CCC[C@@H]1C(=O)O (stereo not given in full)	.	40*	29	.
Cc1c(/C=N/Nc2nc3ccccc3[nH]2)c2ccccc2n1C	17	-17	?	0
CCN1CCN(c2ncnc3scc(-c4ccc(OC)cc4)c23)CC1	26	-12	-61*	0
COc1ccc(CCN2C(=O)C3C4C=CC(C5CC45)C3C2=O)cc1OC (stereo not given)	40	4	-1	0
COC(=O)N/N=C/c1cc(N=Nc2ccccc2Cl)ccc1O	29	-22	-91*	0
c1ccc(-c2cnn3c(-c4ccccc4)c(-c4ccccc4)nc3n2)cc1	-25	4	6	79*
CN(C)CCC(=O)C(Cc1ccccc1)c1ccccc1 (stereo not given)	16	-13	-112*	12
CCn1c2ccccc2c2cc(NC(=O)COC(=O)c3cc(OC)c(OC)cc3OC)ccc21	6	54*	22	-1
COc1ccc(/C=C/CN2CCCC(CO)(Cc3cccc(Cl)c3)C2)cc1 (stereo not given)	0	-17	-60*	0
Cc1ccc(Cl)cc1NS(=O)(=O)c1ccc2oc(=O)c3ncn(C)c3c2c1	-16	-19	.	2
C/C=C/c1ccc(OCCCNC)c(OC)c1	-15	-4	-19	0
CN1CCC(Oc2ccccc2Sc2ccccc2)CC1	28	-7	-63*	2
Cn1c(N)c(-c2ccccc2)c2ccc([N+](=O)[O-])cc2c1=O	-3	-9	-23	83*
O=C(Nc1cccc(Cl)c1)Nc1nnc([C@@H]2C[C@H](O)[C@@H](CO)O2)s1	.	-6	-1	0
CCc1ccccc1N(CC(=O)NCc1ccco1)C(=O)c1snc(C(N)=O)c1N	10	-9	-55*	-1
[O-][N+](=NC1C=Cc2ccccc21)C1C=Cc2ccccc21 (stereo not given)	.	.	.	0
CCN(Cc1ccccc1)C(=O)C1CCC(CNS(=O)(=O)c2ccc3c(c2)CCCC(=O)N3)CC1 (stereo not given)	-20	6	.	-1
COc1ccc2c(c1)C(=O)CC2	.	.	.	0
SMILES	TRPML1 inh	D3 ag	D3 antag	TRPML1 ag
CCOC(=O)C1=C(CN(CC)Cc2ccccc2)NC(=O)NC1c1ccc(OC(C)C)cc1 (stereo not given)	28	-1	.	0
O=C(O)c1ccccc1N=Nc1ccc(O)cc1	-2	-52	-71*	0
CCc1ccc2c(CN3CCC(C(=O)OC)CC3)cc(=O)oc2c1	17	100*	50	0
COc1ccc(-n2c(SC(C)C(=O)Nc3ncc(Cl)cc3Cl)nc3ccccc32)cc1 (stereo not given)	12	36*	17	0
COc1ccccc1-n1cnc2cc(NCc3ccccn3)ccc21	-51*	-27	-11	0
O=C(C1CCCN(Cc2ccccc2F)C1)N1CCCCC1 (stereo not given)	-10	-29	-22	-1
COc1ccccc1CNCC(O)(c1ccc(Cl)cc1)c1ccc(Cl)cc1	16	-18	-83*	1
Cc1ccc(CN2CCN(C/C(Cl)=C/c3ccccc3)CC2CCO)o1 (stereo not given)	-2	-5	-21	-1
O=[N+]([O-])c1ccc2c(c1)C=CC2	.	.	.	0
CC1=C(c2ccc(C)c(C)c2)S(=O)(=O)N=C1N1CCC(C(=O)NCCc2ccc(Cl)cc2)CC1	-1	0	.	0
COc1cc2c(C(=O)NCCCN3CCN(c4cccc(Cl)c4)CC3)cn(C)c(=O)c2cc1OC	14	31*	-56*	0
COc1ccc(-c2noc(CN(C(=O)c3ccc4c(c3)OCO4)C(C)C)n2)cc1	25	91*	9	1
COc1cccc(C(=O)N(Cc2nc(-c3ccc(Cl)cc3)no2)C(C)C)c1OC	18	4	.	0
CCN1CCN(Cc2ccc(NC(=O)c3ccc(C)c(NC(=O)C(=O)c4c[nH]c5ccccc45)c3)cc2C(F)(F)F)CC1	-4	-13	-72*!	0
C=CCc1ccc(OCCCCN2CC(C)OC(C)C2)c(OC)c1 (stereo not given)	-7	-6	-69*	0
CCCCc1c(-c2ccccc2OC)ncn1Cc1cccc(-c2ccccc2)c1	.	-21	-108*	1
COc1cc(NC(=O)CC2C(=O)N(c3cccc(C)c3)C(=O)N2Cc2ccco2)cc(OC)c1 (stereo not given)	-18	62*	.	2
COc1ccc(/C=C\c2onc(C)c2S(=O)(=O)N2CCC(C(=O)Nc3ccc(Cl)cc3)CC2)cc1	4	5	.	0
COc1cc([N+](=O)[O-])cc(/C=N/NC(=O)C(C)Nc2ccccc2C)c1O (stereo not given)	15	-20	-98*	3
O=C(OCCN1CCCCC1)c1ccccc1Br	2	-22	-22	1
O=C(OCc1ccco1)c1ccc2c(c1)N(Cc1cccc(F)c1)C(=O)c1ccccc1S2	50	-2	.	2
C=C1C=C(C)n2ncc(C(=O)N(CCc3ccccc3)Cc3ccccc3)c2N1	.	.	.	-1
O=C(c1cc2ccccc2o1)N1CCOCC1	-21	3	2	0
O=[N+]([O-])c1ccc(N2CCN(CCO)CC2)cc1NCc1ccco1	25	-14	-63*	0
COc1cc(OCc2ccccc2)c2c(CCC(=O)O)cc(=O)oc2c1	44	1	-8	0
